Rows were chosen to be rich in hits. Some 3.1% of all compounds tested hit in one or more screens of this group.
EPAC1 ag val: validation of human EPAC1 agonists. EPAC1 Rap1b BODIPY-GDP exchange, fluorescence. AID 1645883. 1% of 16,000 active. Potency, µM, for the others: max response, positive = active, most hits filed as activators; further: nearly all actives have a fitted effect of over 70% in size
EPAC2 ant val: validation of human EPAC2 antagonists | Q8WZA2 | EPAC2 Rap1B BODIPY-GDP exchange, fluorescence | Potency, µM (top dose mostly 112 µM), without a hit: top-dose activity, negative = inhibition, hits mostly inhibitors | 1.7% of 16,000 active | AID 1645886;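 further: 100% = activation by cAMP agonist control; nearly all actives have a fitted effect of over 40% in size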
Target sequence (Q8WZA2 whole entry, looked up): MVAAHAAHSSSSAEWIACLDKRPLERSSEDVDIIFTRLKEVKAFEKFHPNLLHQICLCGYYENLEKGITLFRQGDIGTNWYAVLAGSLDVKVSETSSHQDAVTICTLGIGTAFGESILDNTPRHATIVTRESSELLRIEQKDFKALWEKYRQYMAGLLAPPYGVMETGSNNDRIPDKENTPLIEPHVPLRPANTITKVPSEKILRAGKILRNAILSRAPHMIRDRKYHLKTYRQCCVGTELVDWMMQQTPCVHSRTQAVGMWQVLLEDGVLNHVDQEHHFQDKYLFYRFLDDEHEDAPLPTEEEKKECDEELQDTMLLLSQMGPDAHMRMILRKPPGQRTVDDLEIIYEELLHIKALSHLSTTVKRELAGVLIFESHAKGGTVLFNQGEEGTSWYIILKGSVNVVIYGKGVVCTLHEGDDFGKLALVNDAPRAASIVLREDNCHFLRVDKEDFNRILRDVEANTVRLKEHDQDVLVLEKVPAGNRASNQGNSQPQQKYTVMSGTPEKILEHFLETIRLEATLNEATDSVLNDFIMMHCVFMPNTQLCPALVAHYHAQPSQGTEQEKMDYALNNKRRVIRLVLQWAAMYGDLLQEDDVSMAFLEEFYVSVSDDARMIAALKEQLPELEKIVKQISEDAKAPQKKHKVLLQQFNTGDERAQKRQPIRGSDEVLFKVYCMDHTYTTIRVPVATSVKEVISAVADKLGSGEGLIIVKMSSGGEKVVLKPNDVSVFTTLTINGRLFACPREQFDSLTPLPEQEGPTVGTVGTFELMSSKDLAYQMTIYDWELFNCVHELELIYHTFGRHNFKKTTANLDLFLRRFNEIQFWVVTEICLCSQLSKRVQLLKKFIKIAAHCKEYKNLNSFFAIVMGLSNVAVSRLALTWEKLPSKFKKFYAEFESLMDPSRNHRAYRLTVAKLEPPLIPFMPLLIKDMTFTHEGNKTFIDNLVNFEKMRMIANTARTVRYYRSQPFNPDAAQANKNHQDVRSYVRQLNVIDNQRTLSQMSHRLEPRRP
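Normalized against a 6.5 mM cAMP agonist control, compounds were tested on 100 nM EPAC2 exchanging Rap1B-bound BODIPY-GDP (250 nM) for 50 uM GDP. Fluorescence drop (ex 480, em 540 nm) was tracked at room temperature over 30 min at 5-min intervals.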
* hit, by the source's call; ? = inconclusive; ! = a repeat was not active; [ ] = remark or other dose. The call rests on the fitted dose curve; in most records, active means well fitted curve in the direction sought with a large enough effect; inconclusive means small, poorly fitted or top-dose-only effect, or another doubt; inactive means no such curve, though single readings can be large; an effect the other way counts as inactive or inconclusive. Unless noted, on the % scale 0 is the no-effect control and ±100 the full control effect; potency means the concentration at half of the fitted maximal effect.

SMILES | EPAC1 ag val | EPAC2 ant val
CC(C)(C)OC(=O)NS(=O)(=O)NOCc1ccccc1 | -29% | -26%
COCC1CCCN(Cc2ccc3c(c2)CN(C(=O)c2ccc(-n4cccn4)cc2)CCO3)C1 (stereo not drawn) | -15% | 9%
Cc1cc(-c2ccnc(-n3ncc(C(=O)N(C)Cc4nccs4)c3C)n2)c(C)s1 | 0% | ?
CC1(C)CC[C@]2(C(=O)O)CC[C@@]3(C)C(=CCC4[C@@]5(C)CCC(O)C(C)(C)C5CC[C@@]43C)C2C1 (stereo partly drawn) | -50% | -14%
O=C(Oc1ccccc1)c1ccccc1O | -1% | -5%
CCOC(=O)C[C@H]1c2ccc(C(F)(F)F)cc2S(=O)(=O)N1c1cccc(OC)c1 | -50% | 45µM*
CC(C)C[C@H](CO)N(Cc1ccccc1)S(=O)(=O)N(Cc1ccccc1)[C@@H](CO)CC(C)C | -74% | ?
C#CCN1C(C)=C(C(=O)OC)C(c2cccc([N+](=O)[O-])c2)C(C(=O)OCC)=C1C (stereo not drawn) | 10% | 45µM*
CN1CCN(c2ncc3nc(-c4cn(C)c5ccccc45)c(=O)n(CCc4ccccc4)c3n2)CC1 | -7% | -25%
CN1CCCC1c1cccnc1 (stereo not drawn) | 11% | -4%
O=c1c(-c2cc(F)cc(F)c2)nc2cnc(N3CCOCC3)nc2n1-c1ccccc1 | 112µM* | -9%
CC(C)C[C@@H](COc1ccccc1)N1CCN(CCc2ccccc2)CCC1=O | -12% | 32µM*
Oc1cc(O)c2c(c1)O[C@H](c1ccc(O)c(O)c1)[C@@H](O)C2 | -7% | 7%
O=C1c2ccccc2C(Cc2ccncc2)(Cc2ccncc2)c2ccccc21 | 9% | ?
Nc1ncnc2c1nc(Br)n2[C@H]1O[C@H]2COP(=O)(O)O[C@H]2[C@@H]1O | 1.1µM* | 3.5µM*
CC(C)(C)[C@H]1CCC(=O)N([C@H](CN=[N+]=[N-])Cc2ccccc2)CC1 | -84% | 56µM*
COC(=O)c1c(OCc2ccccn2)cc(=O)n2c1CCN(C(=O)c1cc(C(C)C)nn1C)CC2 | 20% | -18%
COc1ccc(SC[C@H](C)CN2CC[C@H](C)CCC2=O)cc1 | 3% | 50µM*
O=S(=O)(N(Cc1ccccc1)[C@@H](CO)Cc1ccccc1)N(Cc1ccccc1)[C@@H](CO)Cc1ccccc1 | -5% | -2%
O=c1c(-c2cccs2)nc2cnc(N3CCOCC3)nc2n1Cc1cccs1 | 10% | 6%
CCCCCCC[n+]1ccc(/C=C/c2c[nH]c3ccccc23)cc1 | 100µM* | 226%
CCCOC(=O)c1cc(O)c(O)c(O)c1 | 9% | 21%
COC(=O)C1=C(C)NC(C)=C(C(=O)OC(C)(C)CN(C)CCC(c2ccccc2)c2ccccc2)C1c1cccc([N+](=O)[O-])c1 (stereo not drawn) | ? | -28%
COC(=O)C1=C(C)NC(C)=C(C(=O)OCCCN2CCC(c3ccccc3)(c3ccccc3)CC2)C1c1cccc([N+](=O)[O-])c1 (stereo not drawn) | 112µM*! | -9%
COc1c2c(nc3ccccc13)OC(C(C)(O)CO)C2 (stereo not drawn) | -8% | -3%
SMILES | EPAC1 ag val | EPAC2 ant val
COc1cccc(Cn2c(=O)cnc3cnc(Nc4cccc(OC)c4)nc32)c1 | 28% | -23%
CC1(C)SC2C(NC(=O)Cc3ccccc3)C(=O)N2C1C(=O)O (stereo not drawn) | 11% | -5%
O=C1NC(=O)C(c2ccccc2[N+](=O)[O-])=C1Nc1ccc(O)c(Cl)c1 | 13% | ?
CN1CCN(c2ncc3nc(-c4cccs4)c(=O)n(Cc4cccs4)c3n2)CC1 | -12% | 4%
COc1ncc2nc(-c3cccs3)c(=O)n(CCC#N)c2n1 | -31% | -20%
CC(C)CN1CC[C@@]2(CCCN(C(=O)c3csnn3)C2)C1 | -67% | -18%
CN(C)Cc1ccccc1-c1nccc(NCc2cccs2)n1 | 4% | -12%
COC(=O)[C@@]1(C)CCC[C@@]2(C)c3ccc(O)c(C(C)C)c3CCC21 (stereo partly drawn) | -38% | ?
CC(C)C[C@@H](COc1ccccc1)N1CCN(Cc2ccccc2)CCC1=O | -21% | 18µM*
CN(C)c1ncc2nc(-c3cccs3)c(=O)n(CCC#N)c2n1 | 100µM* | 113%
OC1(c2cccnc2)CCN(Cc2ccc3c(c2)CN(Cc2ccc(F)c(F)c2)CCO3)CC1 | -2% | -5%
O=c1c(-c2cccc(Cl)c2)nc2cncnc2n1Cc1ccccc1 | ? | 27%
COCCn1c(=O)c(-c2cccs2)nc2cnc(OC)nc21 | -37% | -4%
CC1(COc2ccc(C[C@H]3SC(=O)NC3=O)cc2)CCCCC1 | -14% | ?
COc1ccc(-n2c(=O)c(-c3ccc(Cl)cc3)nc3cnc(N(C)C)nc32)cc1 | 100µM* | 13%
COc1ccccc1CNc1nc(-c2cccc(NS(C)(=O)=O)c2)nc2ccccc12 | 100µM* | -22%
Oc1c(Cl)cc(Cl)cc1Sc1cc(Cl)cc(Cl)c1O | -9% | 56µM*
CCCc1c(OCCCCc2nn[nH]n2)ccc(C(C)=O)c1O | 10% | 8.9µM*!
CC1(COc2ccc(CC3SC(=O)NC3=O)cc2)CCCCC1 (stereo not drawn) | -13% | 50µM*!
CC(=O)OCC(=O)[C@@]1(O)CCC2C3CCC4=CC(=O)CC[C@]4(C)C3C(O)C[C@]21C (stereo partly drawn) | 29% | -7%
Cc1c(C(=O)N(C)C(C)C)sc2ncnc(NCCCN3CCOCC3)c12 | -13% | 4%
O=C(NCc1ccon1)c1ccc(-c2csc3ccccc23)nc1N1CCC(N2CCCC(CO)C2)CC1 (stereo not drawn) | -10% | ?
CC[C@@]1(O)C[C@H](O[C@H]2C[C@H](N(C)C)[C@H](O[C@H]3C[C@H](O)[C@H](O[C@H]4CCC(=O)[C@H](C)O4)[C@H](C)O3)[C@H](C)O2)c2c(cc3c(c2O)C(=O)c2c(O)cccc2C3=O)[C@H]1C(=O)OC | 18% | 25%
Oc1ccc(/C=C\c2cc(O)cc(O)c2)cc1 | -17% | 28µM*
C[C@]12CC[C@@H]3c4ccc(O)cc4CC[C@H]3[C@@H]1CC[C@@H]2OP(=O)(O)O | 2% | 1%
SMILES | EPAC1 ag val | EPAC2 ant val
Cc1ncc2c(c1CNC(=O)/C=C/c1cccs1)CCN(C(=O)c1noc3c1CCCC3)C2 | -12% | -2%
CCC[C@H]1COCCS(=O)(=O)N1Cc1ccc(F)cc1 | -3% | ?
Clc1ccc(C(c2ccccc2Cl)C(Cl)Cl)cc1 (stereo not drawn) | ? | 14µM*!
COCCn1c(=O)c(C)nc2cnc(Nc3cccc(OC)c3)nc21 | -6% | -9%
CN1CCN(c2ncnc3ccc(-c4ccccc4C#N)cc23)CC1 | -46% | -10%
CCOC(=O)C1=C(C)NC(=S)NC1c1cccc(O)c1 (stereo not drawn) | 7% | -42%
CN1CCN(CCCN2c3ccccc3Sc3ccc(C(F)(F)F)cc32)CC1 | -2% | 56µM*!
CNC[C@@H]1CC[C@@H](N)[C@@H](O[C@H]2[C@H](O)[C@@H](O[C@H]3OC[C@](C)(O)[C@H](NC)[C@H]3O)[C@H](N)C[C@@H]2N)O1 | 15% | 12%
COC(=O)Nc1nc2ccc(C(=O)c3cccs3)cc2[nH]1 | -3% | 79µM*!
COc1ccc(C(=O)NCC2Cc3cccc(-c4ccc(S(C)(=O)=O)cc4)c3O2)c(OC)n1 (stereo not drawn) | -12% | -16%
Cc1ccc2c(c1)CC[C@H]1CC(=O)CC[C@@]21C | 20% | -25%
O=c1cc(-c2cc(O)c(O)c(O)c2)oc2cc(O)cc(O)c12 | -40% | ?
N#Cc1cccc(NC(=O)N2CC[C@@]3(CCCN(C(=O)c4cnccn4)C3)C2)c1 | -40% | -8%
